For assay [1], the target named is Paired box protein Pax-6 (Homo sapiens) (UniProt P26367). Put plainly: ATG_Pax6_CIS: Attagene CIS-FACTORIAL HepG2 Assay for human Paired Box 6 (PAX6) (AID 2282956). The following applies: HepG2 CIS-FACTORIAL PAX6 reporter transcription, RNA readout; actives raise or lower the signal. A digest of the protocol:
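Values derive from bidirectional curve fitting of reporter mRNA signal relative to DMSO. HepG2 cells bearing transfected cis-regulated MRTUs were exposed for 24 h; transcripts were read by RT-PCR and capillary electrophoresis.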

Assay [2] can be described thus: ATG_PXRE_CIS: Attagene CIS-FACTORIAL HepG2 Assay for human Pregnane X Receptor Element (PXRE) (AID 2282957). The following applies: HepG2 Attagene CIS-FACTORIAL PXRE reporter, mRNA; actives raise or lower the signal. In short, it runs like this:
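Using HepG2 transfected with multiple reporter transcription units, endogenous factor-driven transcription was scored as reporter mRNA after 24 h exposure.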

Assay [3] can be described thus: ATG_RORE_CIS: Attagene CIS-FACTORIAL HepG2 Assay for human RAR-related Orphan Receptor Element (RORE) (AID 2282959). The following applies: HepG2 Attagene cis-factorial RORE reporter, mRNA; actives raise or lower the signal. In short, it runs like this: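 A 24-hour exposure of transfected HepG2 hepatoma cells precedes RNA isolation and reporter RT-PCR. Labeled products are digested with HpaI and resolved by capillary electrophoresis, with gain or loss of signal scored relative to DMSO.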

Assay [4] in a line: ATG_Sox_CIS: Attagene CIS-FACTORIAL HepG2 Assay for human SRY-box transcription factor (SOX) (AID 2282960). The following applies: HepG2 Attagene cis-factorial SOX reporter, mRNA; actives raise or lower the signal. A digest of the protocol: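 HepG2, cis reporter units, 24 h exposure. Reporter mRNA: RT-PCR → FAM labelling → HpaI → CE fluorescence. Bidirectional fit vs DMSO.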

Assay [5] has as its target Transcription factor Sp1 (Homo sapiens) (UniProt P08047). Put plainly: ATG_Sp1_CIS: Attagene CIS-FACTORIAL HepG2 Assay for human Specificity Protein 1 (Sp1) (AID 2282961). The following applies: HepG2 Sp1 cis-reporter transcription, actives raise or lower the signal. A digest of the protocol:
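Liver-derived HepG2 cells, cis-element reporter library, 24 h treatment; RNA isolated, cDNA amplified with reporter-specific primers, FAM-labeled fragments sized on capillary analyzer. DMSO baseline, bidirectional curve fit.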

Assay [6] is described as follows: ATG_SREBP_CIS: Attagene CIS-FACTORIAL HepG2 Assay for human Sterol Regulatory Element Binding (SREBP) (AID 2282962). The following applies: HepG2 Attagene cis-factorial SREBP reporter, mRNA; actives raise or lower the signal. A digest of the protocol: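 Values derive from bidirectional curve fitting with DMSO as baseline. The underlying measurement is reporter mRNA from cis-element-regulated units in transiently transfected HepG2, quantified by RT-PCR and capillary electrophoresis after 24 h exposure.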

For assay [7], the target named is Signal transducer and activator of transcription 3 (Homo sapiens) (UniProt P40763). Put plainly: ATG_STAT3_CIS: Attagene CIS-FACTORIAL HepG2 Assay for human Signal Transducer and Activator of Transcription 3 (STAT3) (AID 2282963). The following applies: HepG2, Attagene cis-factorial STAT3 reporter transcription; actives raise or lower the signal. A digest of the protocol:
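Cis-factorial format: endogenous transcription factors in HepG2 drive transfected reporter units. After 24 h treatment, reporter RNA was reverse-transcribed, amplified, FAM-labelled and HpaI-digested before CE analysis; activity scored in both directions against DMSO.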

A short description of assay [8]: ATG_TA_CIS: Attagene CIS-FACTORIAL HepG2 Assay for human TA Basal Promoter (AID 2282964). The following applies: HepG2 Attagene CIS-factorial TA basal promoter reporter; actives raise or lower the signal. A digest of the protocol:
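Background internal-marker endpoint from a 52-component HepG2 cis-reporter panel. Cells treated 24 h; reporter transcripts quantified via RT-PCR and CE fluorescence against DMSO baseline.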

A short description of assay [9]: ATG_TCF_b_cat_CIS: Attagene CIS-FACTORIAL HepG2 Assay for human T-Cell-Factor with beta-catenin (TCF/b-cat) (AID 2282965). The following applies: HepG2 TCF/beta-catenin cis-reporter transcription, actives raise or lower the signal. In short, it runs like this: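 Endogenous transcription factor activity is captured through cis-promoter reporter constructs transiently introduced into human HepG2 liver cells. Induced reporter mRNA is measured after 24 h and fitted bidirectionally relative to DMSO.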

Assay [10] can be described thus: ATG_TAL_CIS: Attagene CIS-FACTORIAL HepG2 Assay for human TAL Basal Promoter (AID 2282966).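 Also: background control endpoint measuring basal TAL promoter reporter mRNA not a specific factor.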 The following applies: HepG2 Attagene cis-factorial TAL promoter reporter; actives raise or lower the signal. A digest of the protocol:
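After 24 hours of chemical exposure, transfected HepG2 cells yielded RNA that was converted to 6-FAM-labelled, HpaI-digested reporter fragments for capillary electrophoresis. Values derive from bidirectional fitting against DMSO controls.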

The nature of assay [11]: ATG_TGFb_CIS: Attagene CIS-FACTORIAL HepG2 Assay for human Transforming Growth Factor (TGF) (AID 2282967). The following applies: HepG2 Attagene CIS TGFb reporter, mRNA transcription; actives raise or lower the signal. In short, it runs like this: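 Liver HepG2 line, cis-factorial reporter panel, 24 h dosing. Quantitation: RT-PCR products labeled with 6-FAM, cut with HpaI, resolved by capillary electrophoresis; DMSO-referenced bidirectional analysis.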

For assay [12], the target named is Nuclear receptor subfamily 1 group I member 3 (Homo sapiens) (UniProt Q14994). The experiment in a line: ATG_CAR_TRANS: Attagene TRANS-FACTORIAL HepG2 Assay for human Constitutive Androstane Receptor (CAR) (AID 2282969; active = hit-call score of the fitted dose curve at least 0.9, where 1 is the maximum;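 also: activators raise reporter mRNA above DMSO so AC50 marks induction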). The following applies: HepG2 Attagene TRANS-FACTORIAL CAR reporter. In short, it runs like this:
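Signal is reporter mRNA induction relative to DMSO, measured 24 h after dosing by RT-PCR with fluorescent primer extension and capillary electrophoresis. Human HepG2 liver cells carried transiently transfected chimeric NR-Gal4/GAL4-UAS reporter constructs.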

Assay [13] has as its target Estrogen receptor (Homo sapiens) (UniProt P03372). The experiment in a line: ATG_ERa_TRANS: Attagene TRANS-FACTORIAL HepG2 Assay for human Estrogen Receptor alpha (ERa) (AID 2282970; active = hit-call score of the fitted dose curve at least 0.9, where 1 is the maximum). The following applies: HepG2 Attagene TRANS ERa GAL4 reporter, mRNA. A digest of the protocol:
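Liver-derived HepG2 cells expressing chimeric nuclear receptor-Gal4 proteins from transient transfection were exposed for 24 hours. Gain of reporter mRNA signal versus DMSO, read by capillary electrophoresis of FAM-labelled PCR products, was recorded.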

In assay [14] the target is Steroid hormone receptor ERR1 (Homo sapiens) (UniProt P11474). The experiment in a line: ATG_ERRa_TRANS: Attagene TRANS-FACTORIAL HepG2 Assay for human Estrogen-Related Receptor alpha (ERRa) (AID 2282971; active = hit-call score of the fitted dose curve at least 0.9, where 1 is the maximum). The following applies: HepG2 Attagene TRANS reporter, ERRa transactivation. In short, it runs like this: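 Reporter transcript induction was quantified by RT-PCR and capillary electrophoresis of FAM-labelled, HpaI-cut products after 24 h treatment of HepG2 cells carrying transiently transfected GAL4-UAS reporter units and an exogenous ERRa-Gal4 fusion; activity scored as increase over DMSO.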

The target in assay [15] is X-box-binding protein 1 (Homo sapiens) (UniProt P17861). Put plainly: ATG_Xbp1_CIS: Attagene CIS-FACTORIAL HepG2 Assay for human X-box Binding Protein 1 (XBP1) (AID 2282972). The following applies: HepG2 XBP1 cis-element reporter, Attagene multiplex; actives raise or lower the signal. A digest of the protocol: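 Human hepatoma HepG2, cis-element reporter system, 24 h treatment; mRNA quantified by RT-PCR/CE fluorescence; fit relative to DMSO.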

Assay [16] concerns the target Estrogen-related receptor gamma (Homo sapiens) (UniProt P62508). The experiment in a line: ATG_ERRg_TRANS: Attagene TRANS-FACTORIAL HepG2 Assay for human Estrogen-Related Receptor gamma (ERRg) (AID 2282977; active = hit-call score of the fitted dose curve at least 0.9, where 1 is the maximum;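 also: hits increase reporter signal over DMSO so potencies reflect activators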). The following applies: HepG2 Attagene TRANS reporter, ERRg transactivation. A digest of the protocol:
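Readout: fluorescent reporter-mRNA fragments resolved by capillary electrophoresis after RT-PCR and HpaI cut. Cells: transiently transfected HepG2 carrying GAL4-UAS reporters driven by exogenous NR-Gal4 chimeras, dosed 24 h. Activity fitted upward relative to DMSO baseline.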

Assay [17] in a line: ATG_PPRE_CIS: Attagene CIS-FACTORIAL HepG2 Assay for human Peroxisome Proliferator-activated Response Element (PPRE) (AID 2282958). The following applies: HepG2 PPRE cis-element reporter, Attagene transcription factor profiling; actives raise or lower the signal. A digest of the protocol: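 PPRE activity in HepG2: transient cis-reporter transfection, 24 h compound incubation, reporter mRNA by RT-PCR and CE fluorescence; gain/loss fitted against DMSO.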

Assay [18] can be described thus: ATG_VDRE_CIS: Attagene CIS-FACTORIAL HepG2 Assay for human Vitamin D Receptor Element (VDRE) (AID 2282968). The following applies: HepG2 VDRE cis-reporter transcription, actives raise or lower the signal. A digest of the protocol: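 Measures endogenous factor activity through cis-element-driven reporter transcripts in transiently transfected HepG2. Cells are treated 24 h; reporter mRNA is quantified by RT-PCR and capillary electrophoresis; fitting is bidirectional.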

Assay [19] can be described thus: ATG_M_19_TRANS: Attagene TRANS-FACTORIAL HepG2 Assay for M19 Transcription Factor (Internal Marker) (AID 2282974; active = hit-call score of the fitted dose curve at least 0.9, where 1 is the maximum). The following applies: HepG2 Attagene TRANS-FACTORIAL M19 internal marker reporter. A digest of the protocol: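 Transfected HepG2 (GAL4-UAS MRTUs), 24 h compound, TriZol RNA, DNase-treated RT, reporter PCR, FAM label, HpaI digest, CE fluorescence; gain vs DMSO.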

Assay [20] can be described thus: ATG_GAL4_TRANS: Attagene TRANS-FACTORIAL HepG2 Assay for GAL4 (Internal Marker) (AID 2282976; active = hit-call score of the fitted dose curve at least 0.9, where 1 is the maximum). The following applies: HepG2 Attagene TRANS GAL4 internal marker reporter. In short, it runs like this:
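First, HepG2 cells were transfected with reporter units under GAL4-UAS control. Next, they were treated with chemical for 24 h. Finally, RNA was reverse-transcribed, PCR-amplified, FAM-labelled and resolved by capillary electrophoresis, with induction scored against DMSO.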

In PubChem BioAssay (EPA / NIEHS) one finds outcome and AC50 data, which are given here for six molecules.

For orientation: AC50 means the midpoint of the concentration-response curve, whichever way the signal moves.

Records with an inconclusive call do not appear. Active and inactive are the calls of the source. The calls were made as follows, unless noted: active = hit-call score of the fitted dose curve at least 0.9, where 1 is the maximum; inactive = score below 0.9.

Signal transducer and activator of transcription 3 (Homo sapiens), sequence (P40763 whole entry, looked up): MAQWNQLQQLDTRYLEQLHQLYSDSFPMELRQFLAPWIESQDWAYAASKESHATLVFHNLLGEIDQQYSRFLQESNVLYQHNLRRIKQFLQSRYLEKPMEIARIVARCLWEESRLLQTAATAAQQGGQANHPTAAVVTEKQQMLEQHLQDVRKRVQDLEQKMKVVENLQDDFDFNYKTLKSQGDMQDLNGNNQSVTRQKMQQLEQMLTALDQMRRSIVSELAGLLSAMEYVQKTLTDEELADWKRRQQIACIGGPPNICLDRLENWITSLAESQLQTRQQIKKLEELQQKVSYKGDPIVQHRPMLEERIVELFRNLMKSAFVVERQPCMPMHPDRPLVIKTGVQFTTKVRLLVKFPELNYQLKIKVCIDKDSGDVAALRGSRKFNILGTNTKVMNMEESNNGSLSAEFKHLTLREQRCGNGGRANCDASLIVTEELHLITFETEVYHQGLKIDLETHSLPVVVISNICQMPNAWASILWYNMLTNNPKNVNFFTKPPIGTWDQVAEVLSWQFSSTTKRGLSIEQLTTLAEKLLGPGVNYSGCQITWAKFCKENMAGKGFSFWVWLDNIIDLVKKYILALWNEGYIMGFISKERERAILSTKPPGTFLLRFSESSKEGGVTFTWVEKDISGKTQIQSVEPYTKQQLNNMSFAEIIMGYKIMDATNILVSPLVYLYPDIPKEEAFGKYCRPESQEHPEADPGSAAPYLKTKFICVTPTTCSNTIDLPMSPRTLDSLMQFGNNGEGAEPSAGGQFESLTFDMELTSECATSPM
X-box-binding protein 1 (Homo sapiens), sequence (P17861 whole entry, looked up): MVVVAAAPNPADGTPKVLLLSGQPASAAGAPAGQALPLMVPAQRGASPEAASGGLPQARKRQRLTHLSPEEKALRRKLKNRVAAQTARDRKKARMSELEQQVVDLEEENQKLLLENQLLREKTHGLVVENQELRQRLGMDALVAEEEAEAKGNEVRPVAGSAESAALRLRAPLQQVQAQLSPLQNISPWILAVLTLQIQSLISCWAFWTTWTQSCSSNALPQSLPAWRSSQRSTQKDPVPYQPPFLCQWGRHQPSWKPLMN
Paired box protein Pax-6 (Homo sapiens), sequence (P26367 whole entry, looked up): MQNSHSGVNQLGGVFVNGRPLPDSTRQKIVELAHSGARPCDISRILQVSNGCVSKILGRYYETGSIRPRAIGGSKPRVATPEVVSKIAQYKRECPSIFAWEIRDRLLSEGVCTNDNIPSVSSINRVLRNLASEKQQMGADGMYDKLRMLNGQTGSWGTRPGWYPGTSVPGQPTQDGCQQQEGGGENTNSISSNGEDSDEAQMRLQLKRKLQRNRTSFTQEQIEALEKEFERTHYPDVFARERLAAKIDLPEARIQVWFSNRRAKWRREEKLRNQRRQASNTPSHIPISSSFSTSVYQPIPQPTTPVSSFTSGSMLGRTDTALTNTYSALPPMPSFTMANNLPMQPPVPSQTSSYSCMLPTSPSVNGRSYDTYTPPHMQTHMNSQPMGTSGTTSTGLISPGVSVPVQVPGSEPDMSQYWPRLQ
Transcription factor Sp1 (Homo sapiens), sequence (P08047 whole entry, looked up, the tested form may be a part): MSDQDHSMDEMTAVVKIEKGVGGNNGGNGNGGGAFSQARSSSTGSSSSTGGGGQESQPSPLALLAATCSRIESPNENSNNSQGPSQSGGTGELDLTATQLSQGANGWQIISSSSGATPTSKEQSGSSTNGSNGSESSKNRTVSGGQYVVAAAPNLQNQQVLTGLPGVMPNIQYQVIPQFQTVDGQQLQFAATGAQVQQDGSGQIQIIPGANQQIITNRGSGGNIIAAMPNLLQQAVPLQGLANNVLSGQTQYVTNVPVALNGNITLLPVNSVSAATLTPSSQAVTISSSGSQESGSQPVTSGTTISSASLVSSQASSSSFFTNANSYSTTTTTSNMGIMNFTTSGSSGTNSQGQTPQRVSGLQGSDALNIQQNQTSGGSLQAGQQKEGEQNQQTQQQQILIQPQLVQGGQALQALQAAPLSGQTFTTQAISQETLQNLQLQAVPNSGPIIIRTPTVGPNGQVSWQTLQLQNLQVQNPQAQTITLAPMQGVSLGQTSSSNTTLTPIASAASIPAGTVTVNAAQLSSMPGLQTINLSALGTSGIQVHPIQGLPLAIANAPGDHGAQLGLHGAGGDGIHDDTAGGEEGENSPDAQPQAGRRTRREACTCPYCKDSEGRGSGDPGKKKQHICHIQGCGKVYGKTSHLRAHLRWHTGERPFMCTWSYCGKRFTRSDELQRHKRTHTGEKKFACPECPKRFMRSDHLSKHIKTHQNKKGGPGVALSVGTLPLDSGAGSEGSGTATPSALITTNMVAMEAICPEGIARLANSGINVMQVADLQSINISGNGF
Estrogen receptor (Homo sapiens), sequence (P03372 whole entry, looked up, the tested form may be a part): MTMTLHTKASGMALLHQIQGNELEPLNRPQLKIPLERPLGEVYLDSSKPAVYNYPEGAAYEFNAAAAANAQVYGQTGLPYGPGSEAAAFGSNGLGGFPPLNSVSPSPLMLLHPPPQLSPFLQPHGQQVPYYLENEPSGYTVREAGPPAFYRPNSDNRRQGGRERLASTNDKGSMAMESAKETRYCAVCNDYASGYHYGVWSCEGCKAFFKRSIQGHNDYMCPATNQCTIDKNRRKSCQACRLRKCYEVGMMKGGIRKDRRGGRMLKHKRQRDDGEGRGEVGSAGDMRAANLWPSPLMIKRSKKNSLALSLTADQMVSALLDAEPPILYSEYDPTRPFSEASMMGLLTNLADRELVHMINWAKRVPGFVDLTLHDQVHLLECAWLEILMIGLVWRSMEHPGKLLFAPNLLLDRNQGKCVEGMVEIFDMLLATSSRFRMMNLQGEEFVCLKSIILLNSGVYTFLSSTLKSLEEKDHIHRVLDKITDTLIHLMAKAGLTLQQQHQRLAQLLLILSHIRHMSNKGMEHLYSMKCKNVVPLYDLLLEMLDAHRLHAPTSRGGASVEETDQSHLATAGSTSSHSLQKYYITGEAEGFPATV
Nuclear receptor subfamily 1 group I member 3 (Homo sapiens), sequence (Q14994 whole entry, looked up, the tested form may be a part): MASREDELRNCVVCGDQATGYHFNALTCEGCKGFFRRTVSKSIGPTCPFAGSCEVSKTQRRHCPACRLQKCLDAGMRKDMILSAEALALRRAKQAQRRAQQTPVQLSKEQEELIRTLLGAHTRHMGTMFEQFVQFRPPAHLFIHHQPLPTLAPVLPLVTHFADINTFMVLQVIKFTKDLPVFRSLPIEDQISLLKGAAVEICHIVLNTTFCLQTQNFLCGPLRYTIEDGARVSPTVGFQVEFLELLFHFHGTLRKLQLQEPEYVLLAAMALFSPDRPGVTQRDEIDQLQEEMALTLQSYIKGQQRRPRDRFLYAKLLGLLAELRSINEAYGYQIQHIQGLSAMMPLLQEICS
Estrogen-related receptor gamma (Homo sapiens), sequence (P62508 whole entry, looked up, the tested form may be a part): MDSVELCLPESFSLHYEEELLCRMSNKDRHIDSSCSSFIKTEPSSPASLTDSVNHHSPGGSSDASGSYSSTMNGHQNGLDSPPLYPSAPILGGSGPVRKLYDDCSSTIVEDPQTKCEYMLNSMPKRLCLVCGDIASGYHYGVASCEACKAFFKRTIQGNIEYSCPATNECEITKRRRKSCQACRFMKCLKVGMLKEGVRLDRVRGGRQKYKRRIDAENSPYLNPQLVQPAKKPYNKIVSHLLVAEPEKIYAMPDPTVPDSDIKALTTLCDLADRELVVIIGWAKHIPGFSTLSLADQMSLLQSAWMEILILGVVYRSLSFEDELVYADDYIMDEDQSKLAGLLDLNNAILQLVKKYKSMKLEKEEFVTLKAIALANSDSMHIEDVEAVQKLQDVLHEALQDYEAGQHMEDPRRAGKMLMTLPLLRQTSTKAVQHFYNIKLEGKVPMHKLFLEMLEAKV
Steroid hormone receptor ERR1 (Homo sapiens), sequence (P11474 whole entry, looked up, the tested form may be a part): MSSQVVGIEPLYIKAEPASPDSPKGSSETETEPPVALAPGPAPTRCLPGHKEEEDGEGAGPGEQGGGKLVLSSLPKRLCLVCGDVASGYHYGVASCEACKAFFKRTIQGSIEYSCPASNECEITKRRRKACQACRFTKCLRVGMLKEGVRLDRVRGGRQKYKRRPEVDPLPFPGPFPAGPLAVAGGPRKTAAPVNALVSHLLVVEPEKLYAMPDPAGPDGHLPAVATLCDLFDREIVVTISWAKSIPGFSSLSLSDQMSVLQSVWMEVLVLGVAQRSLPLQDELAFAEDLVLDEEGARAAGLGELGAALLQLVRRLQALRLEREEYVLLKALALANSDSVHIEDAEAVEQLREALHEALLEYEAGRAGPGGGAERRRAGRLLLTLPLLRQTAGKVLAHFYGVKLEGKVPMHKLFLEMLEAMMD

In the case of `Cc1ccc(N/N=c2\c(=O)cc/c(=N/Nc3ccc(S(=O)(=O)O)cc3)c2=O)c(C)c1`, the result in [1], in assay [3], in assay [4], in assay [5], in assay [6] and in [7] was inactive. Moreover, the molecule was called inactive in assay [8], in assay [9], in [10], in assay [11], in assay [12] and in [14]. Besides, the result in [15] and in [16] was inactive. Moreover, the values for the AC50 in assay [2] and in [13] were 42.6 µM (active) and 100 µM (active), respectively.

As for `c1cc(C(c2ccc(OCC3CO3)cc2)C(c2ccc(OCC3CO3)cc2)c2ccc(OCC3CO3)cc2)ccc1OCC1CO1` (stereo unspecified), the AC50 in assay [1] is 34.4 µM (active); in assay [2] it was 7.01 µM (active); in assay [5], 31.8 µM (active); in assay [8], 72.2 µM (active); in [9], 36.8 µM (active); in [10], 44.8 µM (active). Besides, the concentration at half-maximal activity (AC50) is 17 µM (active) in assay [18] and 22.9 µM (active) in assay [15]. For the same molecule, the call in assay [17], in [6], in assay [7], in assay [11], in assay [19] and in assay [20] was inactive.

As for `ON(Cc1ccccc1)Cc1ccccc1`, the outcome in [1], in assay [17], in [4], in assay [5], in assay [6] and in assay [7] was inactive. In addition, the call in [8], in assay [9], in assay [10], in assay [11], in assay [12] and in assay [13] was inactive. The call in assay [15] and in [19] was inactive. Also, the concentration at half-maximal activity (AC50) in assay [2] was 41.6 µM (active).

Consider `CCOC(=O)NNc1nncc2ccccc12`, for which the outcome in [1], in assay [2], in assay [17], in [4], in assay [5] and in assay [6] was inactive. Further, the call in assay [7], in assay [8], in assay [9], in assay [10], in [11] and in [18] was inactive. Also, the outcome in assay [15] and in assay [20] was inactive.

In the case of `CC(=O)OC1C2(C)CCC(C2)C1(C)C` (stereo unspecified), the molecule was called inactive in [1], in assay [2], in assay [17], in assay [5], in assay [7] and in [8]. Moreover, the call in assay [10], in assay [11], in assay [13], in assay [15] and in assay [16] was inactive.

Consider `O=C(O)C(c1ccc(Cl)cc1)c1ccc(Cl)cc1`, for which the molecule was classed as inactive in assay [1], in assay [3], in assay [4], in assay [5], in assay [6] and in [7]. Also, the call in [8], in assay [9], in assay [10], in assay [11], in assay [18] and in [15] was inactive. For the same molecule, the result in [19] and in assay [20] was inactive. Further, the AC50 in assay [2] is 62.7 µM (active); in assay [13] it was 7.33 µM (active).
